Laboratory results taken from PubChem BioAssay AID1490 (National Center for Advancing Translational Sciences (NCATS), 2009).
Several values for one entry are separate records, joined by “and”; a condition that tells them apart may be missing. Identical values can stand only once. Among all 310,000 compounds or so, about 11,000 (3.5%) were called active. Inconclusive results (about 4%) are left out. This excerpt belongs to a sample that is enriched for actives. Unmarked numbers belong to inactive results. The call rests on the fitted dose curve; in most records, active means well fitted inhibition curve with a large enough effect; inconclusive means small, poorly fitted or top-dose-only effect, or another doubt; inactive means no such curve, though single readings can be large or run the other way.

The compounds below were run against 4'-phosphopantetheinyl transferase ffp (Bacillus subtilis) (UniProt Q9F4F7) (assay: qHTS Assay for Inhibitors of Bacillus subtilis Sfp phosphopantetheinyl transferase (PPTase)). Conditions: Biochemical Sfp PPTase activity.
Procedure, shortened: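 Fluorescence-quenching assay: 15 nM Sfp-PPTase preincubated 15 min at room temperature with compound, then 5 uM rhodamine-CoA and 12.5 uM BHQ-2-labelled YbbR peptide added. Fluorescence (ex 525/em 598 nm) read at start and after 30 min; difference gives rate.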
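Further: the enzyme is Sfp with the accession as filed and its product quenches rhodamine fluorescence.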
Potency means the concentration at half of the fitted maximal effect.
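Wherever largest response in the series, negative = inhibition is given: 0% = enzyme reaction without inhibitor and -100% = no enzyme wells.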

Compound	largest response in the series, negative = inhibition	Potency
COc1ccc(C2(O)C(=O)Nc3ccccc32)cc1 (stereo not drawn)	5.11%	
Cc1coc2c(O)cc3c(c12)OC1(N2CCCCC2)C(=O)NCCCC31 (stereo not drawn)		28.2 µM (active)
Cc1ccc(F)c(NC(=O)CCOc2ccccc2C)c1	-1.65%	
COc1ccccc1-c1nnc(NC(=O)c2ccc3ncsc3c2)o1		79.4 µM (active)
CC(=O)c1ccc(-c2ccc(Cn3c(C)nc4cc(N)c(C)nc43)cc2)cc1	5.24%	
COc1ccc(C2/C(=C(/O)c3ccccc3)C(=O)C(=O)N2c2ncccn2)cc1OC (stereo not drawn)	-2.32%	
COc1ccc(C2c3[nH]c4ccccc4c3C[C@H]3C(=O)N(CC(C)C)CC(=O)N23)c(OC)c1 (stereo partly drawn)	-0.0198%	
O=S(O)S(=O)(=O)O	7.74%	
O=C(CN(C(=O)CNC(=O)c1cccs1)c1cccc(F)c1)NC1CCCCC1	6.32%	
O=C(O)C1CCCN1C1=NS(=O)(=O)c2ccccc21 (stereo not drawn)	13.1%	
C=CCSC1=C(C#N)C(c2cc(Br)c(O)c(OC)c2)CC(=O)N1 (stereo not drawn)		25.1 µM (active)
Cc1nc2c(c(=O)n1Cc1ccco1)c1nc3ccccc3nc1n2Cc1ccccc1		8.91 µM (active)
Cc1cccc(Oc2c([N+](=O)[O-])c(=O)n(C)c3ccccc23)c1		6.31 µM (active)
CCN1C(=O)/C(=c2\s/c(=C3\Sc4ccccc4N3C)c(=O)n2C)N(C)C1=S	1.11%	
O=C1CCN(Cc2ccccc2)CCN1[C@H](CSc1ccccc1)c1ccccc1	2.51%	
Cc1cc(C)c(C#N)c(N2CCC(C(N)=O)CC2)n1	15.7%	
CCOc1ccc2nc(SC(CC)C(=O)Nc3cc(C)on3)sc2c1 (stereo not drawn)	9.59%	
COc1cc(C2/C(=C(\O)c3ccc4c(c3)CC(C)O4)C(=O)C(=O)N2c2nnc(C)s2)cc(OC)c1OC (stereo not drawn)	-19.8%	
Cc1ccc(OC(=O)c2cncc(Br)c2)c(C)c1	-4.31%	
CC1CCN(S(=O)(=O)c2ccc3c(ccn3CC(=O)O)c2)CC1	13.3%	
C#CCOc1ccccc1/C=C1/C(=O)ON=C1C		50.1 µM (active)
CC(C)(C)NC(=O)COc1ccc(CNc2ccc3[nH]c(=O)[nH]c3c2)cc1		56.2 µM (active)
COC(=O)[C@@]1(Cc2ccc(F)cc2)[C@H]2c3cc(C(=O)N4CCCC4)n(Cc4ccc(OC(F)(F)F)cc4)c3C[C@H]2CN1C(=O)c1ccccc1	24.5%	
C=CCn1c(SCc2c(C)noc2C)nc2sc3c(c2c1=O)CCC(C)C3 (stereo not drawn)	-23.8%	

Compound	largest response in the series, negative = inhibition	Potency
CCN(CC)CCC(c1ccc2c(c1)OCO2)c1c(OC)cc(OC)c2c(-c3ccccc3)cc(=O)oc12 (stereo not drawn)	-27% and -23.4%	
O=S(=O)(Nc1ccccc1)c1ccc(NS(=O)(=O)c2cccs2)cc1	16.9%	
CCOC(=O)CSc1nc(C)c(Oc2ccc(Cl)cc2Cl)c(=O)[nH]1	11.2%	
CC(C)C[C@H]1CN=C(Nc2ccccc2)N1CC1CCCCC1	6.04%	
CSc1ccccc1N1CCN(CCCCCC(=O)NC2CCCc3ccccc32)CC1 (stereo not drawn)	-7.93%	
CC(C)NC(=O)COCc1cc(-c2ccc3c(c2)OCO3)on1	4.15%	
CCOc1cc(NC(=O)Nc2ccccc2)c(OCC)cc1NC(=O)CC	17.2%	
Cc1cc(-c2ccc(S(=O)(=O)N3CCc4ccccc4C3)s2)on1	12.5%	
COc1cccc(OCc2nnc3n2N=C(c2ccccc2)C(CC(=O)O)S3)c1 (stereo not drawn)	13.2%	
Cc1cccc(C(=O)Nc2ccc(Oc3cnccn3)cc2)c1	11%	
O=c1[nH]c2ccccc2n2c(-c3ccccc3)nnc12		1.26 µM (active)
O=C(O)CSc1nnc(-c2ccc3c(c2)OCO3)n1-c1ccccc1	30.8%	
O=C(Nc1ccccc1Cl)/C(Cl)=C(\Cl)S(=O)c1ccccc1 (stereo not drawn)		6.31 µM (active)
O=C(CN1C(=O)c2ccccc2C1=O)NCc1ccc(C(=O)O)cc1	9.6%	
COc1ccc(C(C)C)cc1S(=O)(=O)Nc1ncn[nH]1	16.1%	
CCCNC(=O)CCc1c(C)nc2c(c(C)nn2-c2ccc(C)cc2)c1C	20.1%	
COc1ccccc1C1CCN(C(=S)Nc2ccc(Br)cc2)CC1	16.1%	
CCCOc1ccc(C2c3c(oc4cc(C)c(C)cc4c3=O)C(=O)N2CCCN2CCOCC2)cc1 (stereo not drawn)		50.1 µM (active)
CCOC(=O)c1sc(NC(=O)c2ccncc2)nc1C	-1.23%	
O=C1COc2ccc(S(=O)(=O)NCCc3ccc(Cl)cc3)cc2N1	13.2%	
Cc1cccc(C(=O)NCC(=O)OCC(=O)N2CC3(C)CC2CC(C)(C)C3)c1 (stereo not drawn)	-0.692%	
Cc1ccnc(NS(=O)(=O)c2ccc(NC(=O)c3ccc(S(=O)(=O)N4CCOCC4)cc3)cc2)n1	28.5%	
Cc1noc(C)c1-c1cc(NCc2cccnc2)ncn1	-20.7%	
CC(=O)N1CCOc2ccc(S(=O)(=O)N3CCC(C(=O)Nc4ccccc4F)CC3)cc21	2.67%	
